# DT40 TDP1 CPT = qHTS for Inhibitors of human tyrosyl-DNA phosphodiesterase 1 (TDP1): qHTS in cells in presence of CPT; Potency, µM (series often up to 46.2 µM), without a hit: at the top dose activity change, negative = growth inhibition, usual class: inhibitors; 420,000 compounds, 12% hits; AID 686979, 2013; chicken DT40 Tdp1-/-;hTDP1 cells + 20 nM CPT, ATP luminescence, 48 h; also: potency is read from the fitted curve at half-maximal effect; % is scaled to controls: 0 for no effect and ±100 for the full control effect; nearly all actives have a fitted effect of over 55% in size
#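 Cell growth measured by CellTiter-Glo luminescence after a minimum 48 h, 37 C compound exposure with 20 nM CPT in Tdp1-knockout DT40 cells stably expressing hTDP1, seeded 400/well; qHTS titration format.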
# IL1B secr inh = qHTS for Inhibitors of Inflammasome Signaling: IL-1-beta AlphaLISA Primary Screen. THP-1 LPS/ATP IL-1B secretion, AlphaLISA, 16 h; stronger effect = lower value. activity change, % at 57.5 µM. 360,000 compounds, 4.7% hits; in the data active = activity change below about -50%; inconclusive = mostly about -30% to -49%; also: % is scaled to controls: 0 for no effect and ±100 for the full control effect
#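 Secreted IL-1B measured by AlphaLISA bead assay after 16 h compound exposure of THP-1 cells; compounds (final up to 57.5 uM) added 1 h before LPS (250 ng/mL) and ATP (1.25 mM) stimulation; lower signal means less secretion.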
# MCF10A rerep = A quantitative high throughput screen for small molecules that induce DNA re-replication in MCF 10a normal breast cells | AID 624296, 2012 | Potency, µM (top dose mostly 46.1 µM), for the others: at the highest dose activity, positive = re-replication, usual class: activators | MCF 10A DNA re-replication, Hoechst nuclear intensity, 48 h | 350,000 compounds, 2.9% hits; also: potency is read from the fitted curve at half-maximal effect; % of control where 0% means no effect; nearly all actives have a fitted effect of over 50% in size
# BCR signal inh = qHTS Assay to Find Inhibitors of Chronic Active B-Cell Receptor Signaling | Potency, µM (doses to about 46.1 µM), without a hit: at the top dose activity change, negative = inhibition, actives largely listed as inhibitors | 340,000 compounds, 0.05% hits | ABC-DLBCL IkBa-CBG/CBR reporter, luminescence ratio, 4 h; active = well fitted inhibition curve with a large enough effect in the signal ratio, with a control signal flat, not every such curve was filed as active; inconclusive = small, poorly fitted or top-dose-only effect, or effect the other way, or a change in a side signal; the % refers to the signal ratio;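 also: potency is read from the fitted curve at half-maximal effect; plate controls were basal doxycycline-induced cells for no effect and cells given 10 µM MG132 for full effect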
#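 Doxycycline induced both beetle luciferases in TMD8 lymphoma cells; IKK-driven degradation limits the IkappaBalpha-fused green signal, while red luminescence normalises for cell number and nonspecific effects. Compounds tested up to 46 uM, 4 hrs.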
# SW480 rereplic = A quantitative high throughput screen for small molecules that induce DNA re-replication in SW480 colon adenocarcinoma cells; 340,000 compounds, 1.8% hits; Potency, µM (titrated, usually from 46.1 µM), without a hit: at the highest dose re-replication activation, usual class: activators; SW480 DNA re-replication, Hoechst DNA content imaging, 48 h; AID 624297, 2012; also: potency is read from the fitted curve at half-maximal effect; % of control where 0% means no effect; nearly all actives have a fitted effect of over 55% in size
#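 Per well, 250 cells were exposed to pinned compound for 48 hr. Nuclear DNA was visualised with Hoechst (40 min, 37 C) and total object intensity recorded by fluorescence scanning.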
# DT40 TDP1 no CPT = qHTS for Inhibitors of human tyrosyl-DNA phosphodiesterase 1 (TDP1): qHTS in cells in absence of CPT | DT40 Tdp1-/- hTDP1 cells, no CPT, ATP luminescence, 48 h | Potency, µM (highest dose often 46.2 µM), inactives show at the top dose activity change, negative = growth inhibition, usual class: inhibitors | 420,000 compounds, 15% hits | AID 686978, 2013; also: potency is read from the fitted curve at half-maximal effect; % is scaled to controls: 0 for no effect and ±100 for the full control effect; nearly all actives have a fitted effect of over 55% in size
#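 Cells were dispensed at 400 per well, compounds added by pin tool, plates incubated ≥48 hr at 37 °C, then CellTiter-Glo added for 30 min at room temperature before luminescence reading. Line: DT40 Tdp1-/- complemented with hTDP1; camptothecin omitted.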
# Numbers without * were called inactive; u = inconclusive; x = not tested or not shown; [ ] = dose if it differs, or a comment. Hits are enriched below; roughly 19% of the tested compounds scored in any of these assays. Unless noted, calls follow the shape of the dose curve; as a rule, active = well fitted curve in the direction sought with a large enough effect; inconclusive = small, poorly fitted or top-dose-only effect, or another doubt; inactive = no such curve, though single readings can be large; an effect the other way counts as inactive or inconclusive.
SMILES,DT40 TDP1 CPT,IL1B secr inh,MCF10A rerep,BCR signal inh,SW480 rereplic,DT40 TDP1 no CPT
CCOc1ccc(S(=O)(=O)N2CCN(C(=O)c3cc(C4CC4)nn3-c3ccccc3)CC2)cc1,21µM*,-25,13%,1%,18%,18µM*
CCOc1ccc(S(=O)(=O)c2c[nH]c3ccc(C)cc3c2=O)cc1,-15%,0,11%,-2%,-6%,-5%
C[N+](C)(C)CC(O)CC(=O)[O-] (centres undefined),-22%,x,x,x,x,-11%
O=C(N/N=C/C(Cl)=C\c1ccccc1)c1ccco1,-20%,-23,-2%,u,-1%,29µM*
Cn1ncc2c(O/N=C(\N)c3ccc(C(C)(C)C)cc3)ncnc21,2.6µM*,-101*,18µM*,u,9.2µM*,2.9µM*
COc1cccc(-n2nc(-c3ccnn3-c3ccccc3)c(=O)n(C)c2=O)c1,-3%,u,5%,u,-3%,u
O=C(Cn1c(C(F)(F)F)nc2ccccc21)N=Nc1c(O)[nH]c2ccc(Br)cc12,u,28,0%,-1%,1%,18µM*
O=C1OCCN1C(=O)[C@H]1[C@H](c2ccccc2)C(c2ccc(F)cc2)=NN1c1ccc(Br)cc1,u,-16,9.2µM*,7%,23µM*,u
CCN1C(=NCCc2ccc([N+](=O)[O-])cc2)N[C@@H](c2ccccc2)[C@H](C(=O)OC)[C@H]1C,u,-23,0%,0%,-2%,15µM*
COc1cccc(NC(=O)Cn2c(=O)n(CC(=O)NCc3ccc(C)cc3)c(=O)c3sccc32)c1,u,x,x,x,x,-25%
CCCC1(C2CCCC2)NC(=O)NC1=O (centres undefined),-4%,13,0%,x,1%,-4%
CCc1ccc(C(=O)c2cn(CC(=O)Nc3ccc(OC)cc3)c3cc4c(cc3c2=O)OCO4)cc1,-16%,x,x,x,x,-9%
Cc1ccccc1NC(=O)NC(N)=O,-3%,-1,-2%,u,-5%,7%
O=C(c1cc(C2CC2)nn1-c1ccccc1)N1CCN(c2ccccn2)CC1,u,-63*,-2%,5%,1%,u
CCn1c2ccccc2c(=O)c2ccccc21,u,-14,23µM*,-12%,23µM*,-15%
COc1ccc(Nc2ncc(C(=O)Nc3cccc(OC)c3)c3ccccc23)cc1,u,x,x,x,x,-13%
NC(=O)C1CCN(C(=O)CNC(=O)c2ccc(F)cc2)CC1,-4%,0,-4%,-3%,-1%,0%
CCC(C)[C@H](NC(=O)N1CCN(c2cccc(C(F)(F)F)c2)CC1)C(=O)OC (some centres undefined),15µM*,-1,26%,6%,-5%,21µM*
Cc1cccc(C(=O)NNC(=O)c2ccccc2)c1,4%,5,0%,u,-33%,1%
Cc1ccc(S(=O)Cc2nc(-c3ccc(C(=O)NCc4cccc(C)c4)cc3)oc2C)cc1 (centres undefined),10%,x,x,x,x,u
COc1cc(C(=O)OCC(=O)NC(=O)NC2CCCCC2)cc(Cl)c1OC,-9%,-5,-2%,u,-5%,-26%
CCOc1ccc(-c2c(C)nn3c(C)c(C(=O)NC(C)c4ccccc4)cnc23)cc1OCC (centres undefined),21µM*,x,x,x,x,16µM*
CC(C)NC(=O)N(C)C[C@H]1Oc2c(NC(=O)Nc3ccc(C(F)(F)F)cc3)cccc2C(=O)N([C@H](C)CO)C[C@@H]1C,u,u,12%,u,-39%[9.22 µM],18µM*
Cc1cccc(-c2ccc3ncnc(NCc4cccc(F)c4)c3c2)c1,x,x,x,0%,x,x
CC1CC(C)CN(CCCNC(=O)CN2C(=O)CSc3ccc(S(=O)(=O)N4CCCCC4)cc32)C1 (centres undefined),u,-60*,1%,-1%,-1%,-7%
SMILES,DT40 TDP1 CPT,IL1B secr inh,MCF10A rerep,BCR signal inh,SW480 rereplic,DT40 TDP1 no CPT
CC(=O)Nc1ccc(/C=C/c2ccc3c([N+](=O)[O-])cccc3n2)cc1,6%,-5,-2%,4%,-7%,2%
COc1ccc(/C=C/C(=O)Nc2ccc3nc4n(c(=O)c3c2)CCCC4)cc1OC,-8%,3,3%,1%,-7%,-1%
CCC1CCCCN1CCCNC(=O)c1cn(CC)c2ccc(S(=O)(=O)N3CCc4ccccc4C3)cc2c1=O (centres undefined),u,-99*,3%,0%,10%,u
N#Cc1c(N)n(CCOC(=O)c2cccc([N+](=O)[O-])c2)c2nc3ccccc3nc12,-22%,-5,-27%,1%,2%[9.22 µM],10µM*
COc1cccc(-c2ccc(NC(=O)C3CCCN(Cc4cccc(C)n4)C3)cc2)c1 (centres undefined),u,-11,x,x,x,23µM*
CCOc1ccc(NS(=O)(=O)c2cc(NC(=O)c3ccc(C)cc3)ccc2Cl)cc1,3.7µM*,-3,2.1µM*,10%,4.6µM*,2.6µM*
CC(=O)c1ccc(N2CCN(c3ccc(S(=O)(=O)NCCCN(C)C)cc3[N+](=O)[O-])CC2)cc1,23µM*,-19,u,u,24%,23µM*
FC(F)(F)c1ccc(N2CCN(c3cc(-c4ccccc4)nc4ncnn34)CC2)nc1,3.7µM*,-61*,-1%,u,9%,3.3µM*
CCN(C(=O)COC(=O)/C=C/c1cnc2ccccc2n1)c1ccccc1,-25%,-13,u,u,-15%,3%
Cc1ccccc1NC(=S)NC1CCN(Cc2ccccc2)CC1,-28%,-1,0%,3%,0%,-38%
Cc1cc(/C=N/NC(=O)Cn2c3ccccc3c(=O)c3ccccc32)c(C)n1-c1ccc(Cl)cc1,u,0,12µM*,0%,16%,29µM*
O=C(CCCCC(=O)NN=Cc1ccccc1O)NN=Cc1ccccc1O,5.8µM*,123,u,x,1.5µM*,5.8µM*
CCN(CC)C(=O)Cn1c(=O)n(CC2CCC(C(=O)NC)CC2)c(=O)c2sccc21 (centres undefined),-14%,x,x,x,x,-14%
O=C(C1CC1)N1CCN(c2nc3ccccc3s2)CC1,-24%,-10,-2%,u,1%,-11%
c1ccc(CCNc2ncnc3sccc23)nc1,6.5µM*,10,0%,8%,-8%,7.3µM*

# Screens from PubChem BioAssay.
